# Source: PubChem BioAssay
# This is one part of a sample in which hits are shown more often than they occur.
# RGS4 inh = human RGS4 inhibition | 390,000 compounds, 0.039% hits | Potency, µM (series often up to 114 µM), without a hit: at the top dose activity change, negative = inhibition, most hits filed as inhibitors | P49798 | Transcreener GDP fluorescence polarization, RGS4-accelerated GTP hydrolysis; note: potency is the fitted concentration of half-maximal effect; % is set by controls: 0 for no effect and ±100 for the full control effect; nearly all actives have a fitted effect of over 75% in size
# Target sequence (P49798 whole entry, looked up): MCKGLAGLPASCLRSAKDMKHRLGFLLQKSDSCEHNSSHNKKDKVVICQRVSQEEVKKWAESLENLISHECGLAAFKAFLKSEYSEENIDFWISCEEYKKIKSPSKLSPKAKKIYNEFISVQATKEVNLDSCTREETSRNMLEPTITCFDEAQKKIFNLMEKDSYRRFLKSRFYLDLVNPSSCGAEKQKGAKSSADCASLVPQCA
#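 MLSMR compounds (23 nl, pin-transferred) preincubated 10 min at room temperature with a 500nM (2x) first reagent, then RGS4 at 900nM (2x) plus Transcreener GDP mix added; fluorescence polarization (620/688 nm) read before and after 90 min at 30 °C.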
# Mito fusion act = inhibitors of mitochondrial division or activators of mitochondrial fusion; S. cerevisiae fusion-defective mutant growth rescue, CellTiterGlo 48 h; Potency, µM (highest dose often 46.1 µM), for the others: at the highest dose growth rescue (activation), actives largely listed as activators; 320,000 compounds, 0.23% hits; note: potency is the fitted concentration of half-maximal effect; % of control where 0% means no effect; nearly all actives have a fitted effect of over 45% in size
#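 Compounds are tested for their ability to restore growth of mitochondrial fusion-defective yeast strains at non-permissive 37C in YPEG medium over 48 hours. Viability is quantified by luciferase luminescence.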
# LDHA inh = inhibitors of human lactate dehydrogenase A. 480,000 compounds, 0.15% hits. P00338. activity change, % (values are at about 110 or 230 µM). purified LDHA, NADH/diaphorase-resazurin fluorescence; hits give low values. AID 1347041; in the data active = activity change below about -30%; inconclusive = mostly about -25% to -30%;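 note: plate controls were DMSO wells for no effect and wells without enzyme for full effect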
#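 Human LDH5 (2 nM) was incubated with 0.06 mM NADH and 0.2 mM pyruvate for 5 min at room temperature in Tris pH 7.4. Remaining NADH was coupled through diaphorase/resazurin, and resorufin fluorescence was read at 0 and 20 min.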
# ClpP mod = qHTS Assay for Activators of ClpP; 340,000 compounds, 1.9% hits; ATP-dependent Clp protease proteolytic subunit (Bacillus subtilis (strain 168)), P80244; Potency, µM (highest dose often 57.5 µM), for the others: at the highest dose activity change, negative = active; purified B. subtilis ClpP, FRET peptide cleavage, 20 min; active = well fitted falling curve with a large enough effect; inconclusive = small, poorly fitted or top-dose-only effect; inactive = no such curve, though single readings can be large or run the other way; note: potency is the fitted concentration of half-maximal effect; the source files actives as falling curves though it sought activators and does not explain the sign; nearly all actives have a fitted effect of over 65% in size
# Target sequence (P80244 whole entry, looked up): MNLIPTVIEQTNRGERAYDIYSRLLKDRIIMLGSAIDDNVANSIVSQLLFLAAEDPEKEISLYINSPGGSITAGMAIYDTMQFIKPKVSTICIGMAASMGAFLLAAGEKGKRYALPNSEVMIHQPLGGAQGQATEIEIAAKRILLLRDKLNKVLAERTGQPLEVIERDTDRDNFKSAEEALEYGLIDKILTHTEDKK
#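 FRET quenching reversal measured ClpP activation: 10 microg/mL B. subtilis ClpP at pH 8 with the FRET-FV decapeptide, read at 430 nm after 320 nm excitation. The 20-min minus 0-min signal was scaled between DMSO/no-enzyme wells and ADEP (5.8 microM final).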
# mIDH1 inhibitor = human IDH1 R132H inhibition. Potency, µM (series often up to 76.6 µM), inactives show top-dose activity change, negative = inhibition, most hits filed as inhibitors. 390,000 compounds, 0.093% hits. IDH1-R132H enzyme, NADPH consumption, diaphorase/resazurin fluorescence; note: potency is the fitted concentration of half-maximal effect; % is set by controls: 0 for no effect and ±100 for the full control effect; nearly all actives have a fitted effect of over 65% in size
#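 IDH1-R132H (0.5 ug/mL) preincubated 30 min with compound, then NADPH (0.016 mM) and alpha-KG (2 mM) added; 80 min at RT, pH 7.5. Remaining NADPH coupled via diaphorase/resazurin to fluorescence (540/590 nm); concentration-response curves normalized to no-enzyme control.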
# ASM inhibitor = inhibitors of human secretory acid sphingomyelinase; placental ASM, HMU-PC fluorogenic substrate, 60 min; 340,000 compounds, 0.006% hits; Potency, µM (highest dose often 57.5 µM), without a hit: at the top dose activity change, negative = inhibition, most hits filed as inhibitors; AID 504937; P17405; note: potency is the fitted concentration of half-maximal effect
#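 HMU-PC0 cleavage (9 uM final) by human placental ASM, 60 min at 37 °C following 10 min compound exposure at RT; stopped at pH 10, fluorescence Ex 386/Em 447 nm.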
# Resorufin autofl = interferes with resorufin fluorescence in IDH1 counter-screen; shares compounds with mIDH1 inhibitor; Resorufin detection reagent fluorescence interference, cell-free; inhibition of signal, % at 51.2 µM; 750 tested, under 10 active;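 note: 0% = wells with normal resorufin and full inhibition = wells lacking resorufin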
# IDH1 WT = inhibits human wild-type IDH1, mutant selectivity check | shares compounds with mIDH1 inhibitor | WT IDH1 enzyme, NADPH diaphorase/resazurin fluorescence | Potency, µM (highest dose often 115 µM), for the others: at the highest dose activity change, negative = inhibition, actives largely listed as inhibitors | 750 compounds, 9% hits | AID 623995;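 note: potency is the fitted concentration of half-maximal effect; 0% = full WT IDH1 enzyme control and full inhibition = no enzyme wells; nearly all actives have a fitted effect of over 55% in size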
# IDH1 R132H conf = confirmation of human mutant IDH1 inhibitors; Potency, µM (highest dose often 76.6 µM), for the others: at the highest dose activity change, negative = inhibition, most hits filed as inhibitors; IDH1 R132H enzyme, NADPH diaphorase/resazurin fluorescence; shares compounds with mIDH1 inhibitor; 750 compounds, 83% hits; note: potency is the fitted concentration of half-maximal effect; nearly all actives have a fitted effect of over 50% in size
# Numbers without * were called inactive; i = inactive; ? = inconclusive; · = no result given. Unless noted, calls come from the whole dose curve; as a rule, active = well fitted curve in the direction sought with a large enough effect; inconclusive = small, poorly fitted or top-dose-only effect, or another doubt; inactive = no such curve, though single readings can be large; an effect the other way counts as inactive or inconclusive.
SMILES,RGS4 inh,Mito fusion act,LDHA inh,ClpP mod,mIDH1 inhibitor,ASM inhibitor,Resorufin autofl,IDH1 WT,IDH1 R132H conf
Cc1ccc(-c2cc(-c3ccccc3)c(C#N)c(SCS(=O)Cc3ccccc3)n2)cc1 (stereo not drawn),·,·,-3,·,·,·,·,·,·
O=C1c2[nH]nc(-c3ccccc3O)c2C(c2cccc(OCc3ccccc3)c2)N1CCCO (stereo not drawn),-6%,·,-19,-1%,45µM*,·,-11,?,40µM*
CN1C(=O)C2(CC(=O)Nc3c2cnn3Cc2ccccc2Cl)c2cccc(Cl)c21 (stereo not drawn),·,·,3,·,·,·,·,·,·
CCN(CC)C(=O)c1sc2c(c1C)c(=O)n(CCc1ccccc1)c(=O)n2Cc1cccc(Cl)c1,2%,·,2,0%,32µM*,·,-6,3%,11µM*
Cc1cc(N(CCO)CCO)ccc1C(c1ccc(N(CCO)CCO)cc1C)c1ccccc1Cl,-41%,-2%,7,-2%,26µM*,-15%,7,?,7.1µM*
O=C(COc1ccc(S(=O)(=O)N2CCOCC2)cc1)NCC1CCCO1 (stereo not drawn),-12%,0%,-1,-4%,1%,6%,·,·,·
CCc1ccc(OCCn2c(C3CC(=O)N(Cc4ccc(F)cc4)C3)nc3ccccc32)cc1 (stereo not drawn),-8%,·,5,3%,?,·,-4,-8%,?
Cc1ccc(-c2n[nH]c3c2C(c2ccccc2)N(c2ccc(C(=O)O)cc2)C3=O)cc1 (stereo not drawn),-7%,0%,-8,·,52µM*,3%,-2,-23%,28µM*
O=S(=O)(NCC(Nc1ccc(Cl)cc1)c1ccccc1)c1ccccc1 (stereo not drawn),-12%,-3%,-2,0%,?,-14%,2,-6%,22µM*
CCCn1c(C2CCCN2c2nc(-c3cccc(Br)c3)cs2)nc2ccccc21 (stereo not drawn),-17%,2%,1,-2%,?,-21%,5,-3%,25µM*
Cc1ccc(NC(=O)c2cc(F)c(F)cc2Cl)nc1,-5%,14%,-2,-2%,-2%,0%,·,·,·
COc1ccc(C(C(=O)NC2CCCC2)N(C(=O)c2snc(C(N)=O)c2N)c2cc(C)ccc2OC)cc1OC (stereo not drawn),-7%,-9%,5,·,?,i,5,4%,32µM*
COc1cc(C2c3c(-c4cc(Cl)c(C)cc4O)n[nH]c3C(=O)N2Cc2cccnc2)ccc1O (stereo not drawn),-4%,0%,2,0%,?,-7%,-1,-3%,45µM*
Cc1cccc(N=C2Sc3nc4c(C)c(C)ccc4cc3CN2CCN2CCOCC2)c1,-24%,-11%,1,0%,?,?,8,5%,11µM*
O=c1cc(O)c2sc3nc(-c4cccs4)cc(-c4cccs4)c3c2[nH]1,·,·,3,·,·,·,·,·,·
COC(=O)C1=CN(C(C)C)C=C(C(=O)OC)C1c1cccc(OC)c1,-6%,4%,-4,31%,2%,i,·,·,·
Cc1nn(-c2ccccc2)c(Cl)c1CN(C(=O)CCl)c1ccc(Cl)cc1,-19%,-1%,-3,0%,52µM*,0%,-2,-2%,28µM*
CCc1ccccc1NC(=O)CSc1nc2n[nH]c(C)c2c(=N)n1-c1ccc(OC)cc1,-13%,-1%,-9,3%,1%,-10%,·,·,·
